# The list is not random: actives were taken first. Their share in the collection is about 3.4%.
# SMARCA2 act = SMARCA2 function activation, primary screen. MG213 cells, MMTV-luciferase reporter, dexamethasone, overnight. activation, % at 9.1 µM. AID 652017. 370,000 compounds, 1% hits; in the data active = activation above about 7.8%;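 note: 0% = vehicle wells and 100% = reference activator wells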
# COUP-TFII inh = NR2F2 (human) inhibition, primary screen. P24468. 370,000 compounds, 0.7% hits. inhibition, % at 8.6 µM. HEK293T NGFI-A luciferase reporter, luminescence;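 active = inhibition above a per-plate cutoff, mean inhibition of test wells between control levels plus 3 SD, cut at about 38% in these data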;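 note: cells cotransfected with COUP-TFII expression vector driving the NGFI-A reporter; 0% = median of COUP-TF2 test wells and 100% = reporter-only cells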
# Target sequence (P24468 whole entry, looked up): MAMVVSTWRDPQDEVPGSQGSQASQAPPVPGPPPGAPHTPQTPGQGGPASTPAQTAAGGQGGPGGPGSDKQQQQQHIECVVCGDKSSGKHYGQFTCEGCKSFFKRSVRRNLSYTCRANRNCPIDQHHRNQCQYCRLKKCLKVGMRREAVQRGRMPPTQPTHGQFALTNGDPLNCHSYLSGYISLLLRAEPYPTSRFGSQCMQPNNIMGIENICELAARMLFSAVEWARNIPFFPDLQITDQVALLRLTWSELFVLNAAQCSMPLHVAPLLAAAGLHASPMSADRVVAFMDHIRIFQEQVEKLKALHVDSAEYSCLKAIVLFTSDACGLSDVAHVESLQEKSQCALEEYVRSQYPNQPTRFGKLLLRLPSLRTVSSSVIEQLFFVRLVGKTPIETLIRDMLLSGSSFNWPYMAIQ
# GalR3 antag = human GalR3 antagonism; AID 651719; O60755; HEK293 GalR3-CNG cAMP membrane potential fluorescence; galR3 body fused to GalR1 C-terminus; inhibition, % at 3 µM; 360,000 compounds, 0.44% hits;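 active = inhibition above the screen-wide average plus 3 SD, cut at about 13% in these data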;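 note: forskolin and galanin both at EC90 stimulate the cells; cAMP rise reported by CNG channel membrane potential dye signal; 0% = forskolin plus galanin with DMSO and 100% = forskolin alone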
# Target sequence (O60755 1-299 limits assumed): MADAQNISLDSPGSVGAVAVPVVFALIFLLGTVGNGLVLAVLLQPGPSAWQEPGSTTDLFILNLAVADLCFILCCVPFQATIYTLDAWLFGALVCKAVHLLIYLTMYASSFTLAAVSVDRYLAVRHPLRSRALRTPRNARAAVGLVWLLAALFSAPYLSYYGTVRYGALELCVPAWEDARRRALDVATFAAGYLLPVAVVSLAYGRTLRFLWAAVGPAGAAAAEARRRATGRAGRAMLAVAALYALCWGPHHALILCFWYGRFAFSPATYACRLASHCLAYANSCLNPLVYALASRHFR
# FXN GAA850 act = increases GAA850 frataxin promoter reporter activity | HEK293 lucGAA850 FXN promoter luciferase reporter, 24 h; percent of 10 µM SAHA response | 360,000 compounds, 0.56% hits | activation, % at 6 µM;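 active = activation above the average of all compounds screened plus 3 SD, cutoff fixed separately per campaign, cut at about 7.5% in these data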;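 note: 0% = DMSO wells and 100% = 10 µM SAHA wells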
# Cardio protect = modulators protecting cardiomyocytes from myocardial damage; H9c2 cardiomyocytes, H2O2 injury protection, ATPLite, 2 h; protection from H2O2 cell death, % at 20 µM; 360,000 compounds, 0.63% hits; AID 588492;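 active = compounds giving at least 50% protection of heart cells from peroxide-induced death in the single-dose screen, raw or plate-pattern-corrected value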;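 note: 0% = DMSO wells with peroxide and 100% = DMSO wells without peroxide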
# Gli-Sufu block = blocks Gli-Sufu signaling in a luciferase reporter | Sufu-KO-LIGHT fibroblasts, Gli luciferase reporter luminescence | inhibition, % at 5 µM | 340,000 compounds, 0.74% hits | AID 588413;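 active = inhibition above about 55%, limit read from the data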;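 note: 0% = DMSO-treated cells and 100% = wells with medium but no cells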
# SMARCA2 act conf = confirmation of SMARCA2 (BRM) function activators. shares compounds with SMARCA2 act. MG213 cells, MMTV-luciferase with dexamethasone, luminescence, overnight; MG213 cells expressing E1A, Rb sequestered; DMSO wells 0%, reference activator 100%. activation, % at 9.1 µM. 3,500 compounds, 30% hits. AID 652260;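 active = activation above its plate's cutoff, the mean activation of tested wells plus 3 SD, cut at about 7.9% in these data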
# GAL4-VP16 Luc = counter-screen for SMARCA2 activators: GAL4-VP16 luciferase reporter activation; shares compounds with SMARCA2 act; HEK293 GAL4-VP16 pG5luc reporter, luciferase luminescence; scaled: DMSO wells 0%, SAHA wells 100%; 3,500 compounds, 41% hits; AID 686939; activation, % at 9.1 µM;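 active = activation above the solvent-only control well mean plus 3 SD, averaged across control plates, cut at about 5.2% in these data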
# * hit, by the source's call; x = no result given.
SMILES,SMARCA2 act,COUP-TFII inh,GalR3 antag,FXN GAA850 act,Cardio protect,Gli-Sufu block,SMARCA2 act conf,GAL4-VP16 Luc
Oc1ccc(Nc2nc(N3CCCC3)c3ccccc3n2)cc1,10.0*,9.1,-8.0,-2.8,-0.9,57.9*,26.9*,-1.1
Cc1cccnc1NC(=O)c1sc2ccccc2c1Cl,8.5*,-35.8,-5.3,6.2,-4.7,-34.8,17.6*,7.8*
CCOc1ccc(Br)cc1S(=O)(=O)NCC(c1ccc(OC)cc1)N1CCOCC1 (centres undefined),2.0,1.2,-2.1,4.2,0.7,0.2,x,x
CC(C)CCn1c(SCc2ccc(Cl)cc2)nc2c1c(=O)[nH]c(=O)n2C,3.4,-2.4,-3.5,6.3,-13.3,8.6,x,x
O=C1[C@H]2[C@@H](/C=C/c3ccccc3)N3C(=O)CN(Cc4ccccn4)C(=O)[C@@]3(Cc3ccccc3)[C@H]2C(=O)N1c1ccccc1,1.1,-3.0,-3.5,-0.5,17.1,-13.1,x,x
CCC(=O)NC1(C(F)(F)F)C(=O)Nc2c1c(=O)[nH]c(=O)n2CC(C)C (centres undefined),-0.6,6.0,2.8,0.3,3.5,45.1,x,x
COC(=O)C1CN(Cc2cn(Cc3ccc(F)cc3)nn2)CCS(=O)(=O)N1Cc1ccc(F)cc1 (centres undefined),-2.3,1.7,x,x,x,x,x,x
N=c1c2c(-c3ccccc3)c(-c3ccccc3)n(Cc3ccccc3)c2ncn1CCCn1ccnc1,14.6*,14.3,-7.4,-9.0,-40.4,25.5,-0.7,-2.8
Cc1ccc(C(=O)NCc2nc3ccccc3[nH]2)o1,5.0,5.5,1.7,0.0,10.5,-2.2,x,x
Cc1ccc(-c2nc3c(c(SCC(=O)N4CCOCC4)n2)Cc2c(CO)cnc(C)c2O3)cc1,0.2,-27.2,3.9,-1.0,36.1,x,x,x
O=c1[nH]c(SCc2ccccc2F)nc2ccccc12,2.5,11.7,-6.1,4.5,27.2,-1.9,x,x
CCOC(=O)c1ccc(/C=C2/C=C(c3ccccc3)N(c3ccc(Cl)c(C(=O)O)c3)C2=O)cc1,11.5*,-15.6,-7.8,-5.8,6.7,2.7,-2.2,-1.1
O=c1c2c(n3nnnc3n1Cc1ccccc1)-c1ccccc1CC21CCCC1,3.2,0.1,-7.8,-1.7,-1.5,8.7,x,x
COc1ccc(NC(=S)N/C(=N/CS(=O)(=O)c2ccccc2)c2ccccc2)cc1,1.7,-61.5,-2.4,4.0,-14.1,-27.7,x,x
COc1cc(/C=N\NC(=O)c2ccc(Cn3nc([N+](=O)[O-])c(Cl)c3C)o2)ccc1O,0.3,13.7,-1.8,1.2,37.6,11.2,x,x
CN(C)c1ccc(/C=N/NC(=O)c2ccccn2)cc1,8.0*,-47.5,-3.6,-0.4,-15.0,-31.3,6.3,7.5*
COc1ccc(-n2nc(C(=O)NCC(=O)NC(C)C)c3ccccc3c2=O)cc1OC,0.3,6.2,-8.8,2.2,2.8,-0.6,x,x
Cc1cc(C(=O)Nc2nc3ccc(S(C)(=O)=O)cc3s2)c(C)o1,10.3*,-36.1,-6.9,4.8,-5.9,-32.2,3.5,5.8*
CC(C)CCN1CC(C(=O)NCCC2=CCCCC2)CC1=O (centres undefined),8.1*,-20.2,2.5,3.3,-1.5,-4.4,1.9,1.9
O=C(CSc1cccc[n+]1[O-])Nc1ccccc1Oc1ccccc1,8.4*,10.7,-3.7,3.3,-11.5,11.9,10.2*,1.8
C/C(=N\NC(N)=S)C1=CCC2C3CC[C@H]4CC(O)CC[C@]4(C)C3CC[C@]12C (some centres undefined),-1.4,14.3,-9.3,2.2,-18.8,26.3,x,x
CCN=C1S/C(=C\c2cn(CC(=O)NCc3ccco3)c3ccccc23)C(=O)N1CC,8.1*,7.3,-1.5,1.2,23.9,17.9,9.9*,4.3
O=S(=O)(CC1NCCc2ccccc21)NCc1ccccc1 (centres undefined),0.8,-9.2,x,x,x,x,x,x
CC(C)(C)Cc1c(-c2ccco2)nc2ccc(Cl)cn12,12.8*,-18.4,-3.5,x,-3.2,x,1.2,0.8
CCCn1c(=NC(=O)c2ccco2)c(C(=O)OCC)cc2c(=O)n3ccccc3nc21,12.6*,-48.9,-1.0,5.0,3.2,-0.6,4.0,2.2
SMILES,SMARCA2 act,COUP-TFII inh,GalR3 antag,FXN GAA850 act,Cardio protect,Gli-Sufu block,SMARCA2 act conf,GAL4-VP16 Luc
COc1ccc(/C=N/NC(=O)c2ccn[nH]2)cc1COc1ccc(F)cc1,8.4*,-41.7,-7.3,1.9,2.9,-26.9,3.0,0.7
Cc1cc(C(=O)NCc2cc(F)cc3c2OCOC3)nn1C,-3.1,-15.4,-0.3,0.8,3.3,9.5,x,x
Cc1cc(C)c2[nH]c(C(=O)Nc3ccc4c(c3)OCO4)cc2c1,8.0*,-19.0,-4.1,2.2,-1.5,-48.2,-0.4,3.4
COC(=O)Nc1nnc(-c2ccc(OC)cc2)s1,8.1*,-35.7,1.7,3.4,-8.7,-35.0,6.0,5.2*
CNc1nc(Oc2cccc(NC(C)=O)c2)c2sccc2n1,-2.9,-13.9,-5.5,-0.5,-2.8,x,x,x
CN1CCN(C(=O)c2cccc(-c3cnc4cnc(-c5ccccc5Oc5ccccc5)cn34)c2)CC1,9.5*,-24.3,-10.0,-0.3,16.8,x,1.4,1.9
O=C(NCCNc1ccccc1[N+](=O)[O-])c1cc(F)c(F)cc1Cl,14.2*,-43.5,-7.1,4.2,-0.2,0.0,5.5,5.3*
Cc1csc(=O)n1CC(=O)Nc1ccc(C(C)C)cc1,8.0*,-7.1,-3.2,2.5,-1.9,-37.0,-1.3,5.4*
O=C(O)c1ccc(N=Nc2c(O)[nH]c3cc(Cl)ccc23)cc1,13.7*,-25.4,2.5,9.8*,6.8,-115.5,12.0*,13.6*
Nc1[nH]c(C(=O)c2ccccc2)c(-c2ccc(Br)cc2)c1C(=O)c1ccccc1,5.0,6.3,-2.7,x,x,x,x,x
Cc1ccc(/C=C/c2nnc(-c3cccs3)o2)cc1,11.2*,-57.8,-3.4,4.6,-10.0,-65.3,3.2,9.0*
Cc1cc(C)cc(Cn2cc(CN3CC(N4CCCCC4)CS3(=O)=O)nn2)c1 (centres undefined),8.2*,-3.4,-2.6,x,x,x,0.9,-0.3
CCCN(CCC)CCCNC(=S)Nc1ccc2nc(N3CCN(C)CC3)cc(C)c2c1,10.1*,13.8,-5.7,-0.7,2.2,11.9,8.3*,0.7
c1cncc(-c2nc(N3CCOCC3)c3ccccc3n2)c1,x,x,x,1.0,13.8,3.1,x,x
CCSc1nnc(NC(=O)C(NC(=O)c2ccc(Cl)cc2)C(C)C)s1 (centres undefined),-1.5,2.0,-7.0,-2.1,-1.1,3.5,x,x
CS(=O)(=O)N(CC(=O)NCCSc1ccc(Cl)cc1)c1ccc2c(c1)OCO2,-1.0,-3.8,0.8,-0.1,-11.2,19.0,x,x
